For four compounds, outcome and AC50 results are on record in PubChem BioAssay (EPA / NIEHS).

Test [1] concerns the target THRB (gene 7068) (UniProt P10828). Kind of test: TOX21_TRB_BLA_Agonist_Followup_ratio: Tox21 Thyroid Hormone Receptor beta Agonism Beta-lactamase (BLA) Follow-Up Assay, Ratio (AID 2283954). In a few lines:
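Human TRβ LBD–GAL4 DBD fusion in GeneBLAzer UAS-bla HEK293T cells; 11 concentrations in triplicate, 18 h at 37°C/5% CO2, T3 as agonist control. CCF4-AM substrate 2 h at room temperature; 460:530 nm ratio fitted for gain of signal versus DMSO.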

The target of test [2] is Nucleoli Translocation, AR (gene 367) (UniProt P10275). Briefly: UPITT_HCI_U2OS_AR_TIF2_Nucleoli_Antagonist: University of Pittsburgh U2OS Androgen Receptor-Transcriptional Intermediary Factor 2 (AR-TIF2) Antagonism High Content Imaging Assay for Nucleoli Translocation (AID 2283997). In a few lines: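 U2OS cells co-expressing red-fluorescent-tagged human AR and green-fluorescent-tagged TIF2, imaged by high-content microscopy for nucleolar red fluorescence. Antagonist mode against DHT; primary screen at 20 uM final (0.2% DMSO).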
Nucleoli Translocation, AR (gene 367), sequence (P10275 whole entry, looked up): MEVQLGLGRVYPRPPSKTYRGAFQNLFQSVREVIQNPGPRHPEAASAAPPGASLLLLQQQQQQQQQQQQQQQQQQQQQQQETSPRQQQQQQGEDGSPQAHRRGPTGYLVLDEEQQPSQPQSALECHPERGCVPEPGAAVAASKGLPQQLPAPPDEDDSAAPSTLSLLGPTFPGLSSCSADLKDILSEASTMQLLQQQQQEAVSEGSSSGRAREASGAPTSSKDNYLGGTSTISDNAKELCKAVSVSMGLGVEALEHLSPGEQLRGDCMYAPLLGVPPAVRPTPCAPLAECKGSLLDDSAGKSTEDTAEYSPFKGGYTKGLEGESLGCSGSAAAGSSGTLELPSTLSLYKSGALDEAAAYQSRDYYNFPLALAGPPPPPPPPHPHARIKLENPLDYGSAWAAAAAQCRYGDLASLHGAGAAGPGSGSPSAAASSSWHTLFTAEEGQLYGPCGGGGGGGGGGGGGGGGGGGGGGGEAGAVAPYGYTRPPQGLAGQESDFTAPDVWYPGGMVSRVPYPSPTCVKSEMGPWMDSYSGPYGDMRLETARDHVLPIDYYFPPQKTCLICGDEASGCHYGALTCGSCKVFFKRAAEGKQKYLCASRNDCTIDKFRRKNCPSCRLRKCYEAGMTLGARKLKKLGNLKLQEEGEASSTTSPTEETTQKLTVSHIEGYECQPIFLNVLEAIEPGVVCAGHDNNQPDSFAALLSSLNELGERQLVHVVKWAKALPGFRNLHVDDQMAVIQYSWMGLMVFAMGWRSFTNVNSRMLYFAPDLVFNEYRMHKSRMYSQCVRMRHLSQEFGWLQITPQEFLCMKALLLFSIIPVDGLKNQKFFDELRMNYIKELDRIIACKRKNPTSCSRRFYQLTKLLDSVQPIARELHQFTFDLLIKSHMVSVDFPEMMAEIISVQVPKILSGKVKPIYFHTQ

Test [3] has the same target. Briefly: UPITT_HCI_U2OS_AR_TIF2_Nucleoli_Agonist: University of Pittsburgh U2OS Androgen Receptor-Transcriptional Intermediary Factor 2 (AR-TIF2) Agonism High Content Imaging Assay for Nucleoli Translocation (AID 2283998). The procedure, abridged:
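RFP-AR / GFP-TIF2 cells; cpds diluted in serum-free medium; single-point screen 20 uM final (0.2% DMSO), actives confirmed in triplicate; conc-response 0.195–50 uM final (0.5% DMSO). Readout: nucleolar red fluorescence, positive direction vs DMSO.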

Test [4] addresses Ratio of Nucleoli Translocation and Cytoplasm, AR (gene 367) (UniProt P10275). Kind of test: UPITT_HCI_U2OS_AR_TIF2_Nucleoli_Cytoplasm_Ratio_Antagonist: University of Pittsburgh U2OS Androgen Receptor-Transcriptional Intermediary Factor 2 (AR-TIF2) Antagonism High Content Imaging Assay for Ratio of Nucleoli Translocation and Cytoplasm (AID 2283999).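 Also: antagonists lower the DHT-driven ratio of nucleolar to cytoplasmic red signal.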 In a few lines: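 U2OS cells expressing RFP-tagged human AR and GFP-tagged TIF2; compounds tested at 20 uM final (0.2% DMSO) in primary screen, 0.195–50 uM (0.5% DMSO) for concentration response. Readout: nucleolar-to-cytoplasmic red fluorescence ratio by high-content imaging, fitted relative to DHT.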

The target is the same in test [5]. Briefly: UPITT_HCI_U2OS_AR_TIF2_Nucleoli_Cytoplasm_Ratio_Agonist: University of Pittsburgh U2OS Androgen Receptor-Transcriptional Intermediary Factor 2 (AR-TIF2) Agonism High Content Imaging Assay for Ratio of Nucleoli Translocation and Cytoplasm (AID 2284000).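 Also: hits raise the red nucleolar to cytoplasm ratio above vehicle.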 In a few lines: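 U2OS cells expressing RFP-tagged human AR and GFP-tagged TIF2; high-content imaging ratio of nucleolar to cytoplasmic red fluorescence, fitted as gain of signal vs DMSO. Single point at 20 uM final (0.2% DMSO); concentration-response 0.195-50 uM final (0.5% DMSO).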

Test [6] can be described thus: CCTE_Shafer_MEA_acute_spike_number: CCTE's Neural Acute Assay for Total Number of Spikes, Shafer Lab (AID 2284008; active = hit-call score of the fitted dose curve at least 0.9, where 1 is the maximum; inactive = score below 0.9). In a few lines: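 Rat cortical cultures, DIV 13/15, 37 C. 40 min baseline rec, cpd 0.03-40 uM, 40 min post-dose rec. Band-pass 300-5000 Hz, spike threshold 8x rms; % change in spike count per well, DMSO neg ctrl, loss-of-signal fit.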
Test [7] is described as follows: CCTE_Shafer_MEA_acute_firing_rate_mean: CCTE's Neural Acute Assay for Mean Firing Rate, Shafer Lab (AID 2284009; active = hit-call score of the fitted dose curve at least 0.9, where 1 is the maximum; inactive = score below 0.9;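 also: analyzed for loss of signal so actives lower firing rate relative to DMSO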). In a few lines:
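Rat primary cortical neurons on 48-well MEA plates, dosed at 0.03-40 uM on DIV 13 or 15; 40 min spontaneous activity recorded at 37 C before and after compound. Spike rate per electrode averaged per well, expressed as percent change from baseline.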

Records with an inconclusive call do not appear. Calls of active or inactive are those of the source. The calls were made as follows, unless noted: active = hit-call score of the fitted dose curve at least 0.9, where 1 is the maximum; inconclusive = response in the unintended direction; inactive = score below 0.9.

The AC50 is the concentration at which the activity in the assay is half-maximal.

Ratio of Nucleoli Translocation and Cytoplasm, AR (gene 367), sequence (P10275 whole entry, looked up): as above
THRB (gene 7068), sequence (P10828 whole entry, looked up, the tested form may be a part): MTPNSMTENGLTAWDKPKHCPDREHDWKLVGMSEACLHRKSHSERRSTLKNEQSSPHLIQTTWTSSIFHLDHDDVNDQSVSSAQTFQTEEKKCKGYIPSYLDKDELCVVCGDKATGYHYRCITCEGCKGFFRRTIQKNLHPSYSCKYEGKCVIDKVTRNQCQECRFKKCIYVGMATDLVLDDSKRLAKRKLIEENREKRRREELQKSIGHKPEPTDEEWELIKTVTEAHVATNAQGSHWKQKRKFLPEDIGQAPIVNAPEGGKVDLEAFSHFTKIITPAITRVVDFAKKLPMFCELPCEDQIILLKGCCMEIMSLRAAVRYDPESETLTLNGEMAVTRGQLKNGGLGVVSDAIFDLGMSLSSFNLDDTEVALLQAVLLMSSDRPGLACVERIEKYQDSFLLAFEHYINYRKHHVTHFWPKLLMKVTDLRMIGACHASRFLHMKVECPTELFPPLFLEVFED

Consider `NC(CO)(CO)CO`, for which the result in test [1] was inactive.
The same measure, in the same setting: under `CCCCCCC(O)CO` (stereo not drawn) stands “inactive”.
With `Oc1ccc(Cl)cc1Cc1cc(Cl)ccc1O`, the AC50 was 12.1 µM (active) in test [2], 1.77 µM (active) in test [3] and 16.3 µM (active) in test [4]. Besides, the outcome in test [5] was inactive.
Consider `CCOC(=O)c1ccccc1C(=C1C=C(Br)C(=O)C(Br)=C1)c1cc(Br)c(O)c(Br)c1`, for which the call in test [6] and in test [7] was inactive.
